Screens: PubChem, National Center for Advancing Translational Sciences (NCATS)
Vif-APOBEC3G blk – blocks the Vif interaction with human APOBEC3G; Q9HC16; HeLa A3G-eYFP + Vif (tagged APOBEC3G with the HIV-1 protein that degrades it), YFP fluorescence, overnight; Potency, µM (highest dose often 46.1 µM), without a hit: top-dose activity, negative = active, hits mostly inhibitors; 0.076% of 410,000 active; further: potency means the concentration at half of the fitted maximal effect; on the % scale 0 is the no-effect control and ±100 the full control effect; nearly all actives have a fitted effect of over 60% in size
Target sequence (Q9HC16 whole entry, looked up): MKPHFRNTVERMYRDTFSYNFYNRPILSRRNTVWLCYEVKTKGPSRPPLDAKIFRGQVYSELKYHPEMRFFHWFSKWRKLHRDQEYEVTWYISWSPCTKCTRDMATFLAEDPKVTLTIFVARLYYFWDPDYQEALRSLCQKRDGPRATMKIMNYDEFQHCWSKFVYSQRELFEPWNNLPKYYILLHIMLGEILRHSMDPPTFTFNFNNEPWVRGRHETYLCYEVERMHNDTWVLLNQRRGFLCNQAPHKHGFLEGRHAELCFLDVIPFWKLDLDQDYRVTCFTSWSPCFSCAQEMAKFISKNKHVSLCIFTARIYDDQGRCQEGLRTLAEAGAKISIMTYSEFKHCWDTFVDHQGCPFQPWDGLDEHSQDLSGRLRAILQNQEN
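HeLa cells stably expressing Vif and C-terminally eYFP-tagged A3G, seeded overnight at 37 deg C, then exposed to compound by pintool overnight at 37 deg C. Rise in yellow fluorescence (Ex 488/Em 500-530, Acumen) marks blocked Vif-driven A3G degradation.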
SW480 rereplic – induces DNA re-replication in SW480 colon adenocarcinoma cells | AID 624297 | SW480 DNA re-replication, Hoechst DNA content imaging, 48 h | 1.8% of 340,000 active | Potency, µM (series often up to 46.1 µM), without a hit: at the top dose re-replication activation, hits mostly activators; further: potency means the concentration at half of the fitted maximal effect; % of control where 0% means no effect; nearly all actives have a fitted effect of over 55% in size
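Quantitative HTS format with DMSO vehicle controls; 48 hr drug incubation at 37 C, then 40 min Hoechst staining and scanning imager measurement at 405 nm excitation.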
Vif-APOBEC3F blk – Vif-A3F binding inhibition | Potency, µM (top dose mostly 46.1 µM), without a hit: at the highest dose activity, negative = active | HeLa A3F-eYFP + Vif (tagged APOBEC3F with the HIV-1 protein that degrades it), YFP fluorescence increase | AID 602313 | 0.2% of 390,000 active; further: potency means the concentration at half of the fitted maximal effect; % of control where 0% means no effect; nearly all actives have a fitted effect of over 65% in size
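Fluorescence increase (Ex 488/Em 500-530) after overnight compound treatment at 37 deg C flags inhibition of Vif-driven A3F-eYFP loss in stable HeLa A3F-eYFP/Vif cells seeded overnight beforehand.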
MCF10A rerep – inducers of DNA re-replication in MCF 10A breast cells. Potency, µM (titrated, usually from 46.1 µM), for inactives: top-dose activity, positive = re-replication, hits mostly activators. MCF 10A DNA re-replication, Hoechst nuclear intensity, 48 h. 2.9% of 350,000 active; further: potency means the concentration at half of the fitted maximal effect; % of control where 0% means no effect; nearly all actives have a fitted effect of over 50% in size
Giardia killer – kills Giardia lamblia; Giardia lamblia trophozoite viability; activity change, % at 7.66 µM, hits read low; 0.15% of 340,000 active; AID 540267; in the data active means activity change below about -80%; inconclusive means between about -30% and that limit;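 further: parasites exposed to compound for two days anaerobically before the ATP read; on the % scale 0 is the no-effect control and ±100 the full control effect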
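Killing of trophozoites was scored by loss of ATP luminescence after a 48 hrs anaerobic exposure to compounds at 37 deg C, using 100 cells per well.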
IL1B secr inh – inhibitors of inflammasome signaling (IL-1 beta secretion); THP-1 LPS/ATP IL-1B secretion, AlphaLISA, 16 h; active compounds read low; activity change, % at 57.5 µM; 4.7% of 360,000 active; AID 743279; in the data active means activity change below about -50%; inconclusive means mostly about -30% to -49%; further: on the % scale 0 is the no-effect control and ±100 the full control effect
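THP-1 cells pretreated 1 hr with compounds (up to 57.5 uM final), then stimulated with LPS (250 ng/mL final) plus ATP (1.25 mM final); secreted IL-1B measured by AlphaLISA after 16 hr, decreased signal indicating inhibition.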
An asterisk follows results filed as active; ? = inconclusive; . = no result shown; ! = not confirmed by another sample; [ ] = another dose, or the depositor's remark. An excerpt weighted towards active compounds, which were near 6.9% of everything screened. Unless noted, the call rests on the fitted dose curve; in most records, active means well fitted curve in the direction sought with a large enough effect; inconclusive means small, poorly fitted or top-dose-only effect, or another doubt; inactive means no such curve, though single readings can be large; an effect the other way counts as inactive or inconclusive.

SMILES	Vif-APOBEC3G blk	SW480 rereplic	Vif-APOBEC3F blk	MCF10A rerep	Giardia killer	IL1B secr inh
N#CSCC(=O)N1c2ccccc2CCc2ccccc21	-16%	?	-16%	?	9	-51*
O=C1NC(=O)N(c2ccccc2F)C(=O)/C1=C/c1cn(CC(=O)N2CCOCC2)c2ccccc12	-15%	6%	-8%	21µM*	-9	-14
CCC(=O)O[C@@](Cc1ccccc1)(c1ccccc1)[C@@H](C)CN(C)C	.	1%[20.6 µM]	.	-3%[20.6 µM]	.	.
CSC1=NP(=S)(SC)N2CCCC2=C1C#N (configuration not stated)	5%	11%	-10%	4%	-13	8
COc1ccc(OCC(=O)N2CCN(Cc3cccc(OC)c3OC)CC2)cc1	8%	.	0%	.	.	.
COc1ccc(C(=O)CC(c2ccc(OC)c(OC)c2)c2c(O)c3ccccc3oc2=O)cc1OC (configuration not stated)	-4%	.	-3%	.	.	14
CCCCn1c(O)c(C(=O)/C=C/c2c[nH]c3ccccc23)c(=O)[nH]c1=O	3.2µM*	?	-339%	18µM*	-4	.
CN1CCc2c(C#N)c(Cl)nc(Cl)c2C1	6%	2.3µM*	-14%	?	31	45
COC(=O)C1=C(C(=O)OC)C2OC1c1cc3ccccc3cc12	-14%	13µM*	9%	?	-2	0
Cc1noc(C)c1C(=O)N1CCC2(CC1)Oc1ccc(F)cc1C(=O)C21CC(c2ccc(Cl)cc2)=NO1 (configuration not stated)	-1%	?	-4%	4%	-16	?
O=C1CN=C(c2ccccc2)c2ccccc2N1	-2%	-7%	0%	12%	-2	25
C=CC[C@@H](CC/C=C/C=C/CC/C=C\[C@@H]1CSC([C@@H]2C[C@@H]2C)=N1)OC	?	1.2µM*	-2%	0.73µM*	39	67
COCCCn1c(N)c(C(=O)Nc2sc3c(c2C(=O)OC)CCCC3)c2nc3ccccc3nc21	0%	-10%	0%	-9%	6	-72*
Nc1ccc2ccc3cccc[n+]3c2c1	13%	2.9µM*	?	1%	?	39
Cc1ccc(C)c(NC(=O)Cn2nc(C)c3nn(-c4ccc(Cl)cc4)c(C)c3c2=O)c1	1%	.	?	.	.	.
Brc1ccccc1	2%	?	-3%	34%	18	-20
Cc1cccc(NP(=O)(Oc2ccccc2F)Oc2ccccc2F)c1C	-18%	20%	-1%	?	-14	?
CCOc1ccc(-c2c(C)n(-c3ccc(OCC)cc3)c3[n+]2CCCCC3)cc1	6%	?	-24%	?	15	-92*
O=C1CCCCC1CN1CCCCC1 (configuration not stated)	.	0%	.	-4%	.	.
CCC(C)C(=O)N[C@@H](c1ccccc1)[C@@H](O)C(=O)O[C@H]1C[C@@]2(O)[C@@H](OC(=O)c3ccccc3)C3[C@](C)(C(=O)[C@H](OC(C)=O)C(=C1C)C2(C)C)[C@@H](O)C[C@H]1OC[C@@]31OC(C)=O (some centres not stated)	-39%	1.6µM*	-13%	73%	-1	17
COc1ccc(Cn2c(=O)oc3ccc(C)cc32)cc1OC	-2%	?	0%	-182%[0.0737 µM]	1	10
C[N+]12CCC(CC1)C(OC(=O)C(O)(c1ccccc1)c1ccccc1)C2 (configuration not stated)	2%	0%	2%	8%	12	-3
CC[C@H]1CN2CCc3cc(OC)c(OC)cc3[C@H]2C[C@@H]1C[C@@H]1NCCc2cc(OC)c(OC)cc21	.	?	.	34%	.	.
CCN(CC)CCCOC(=O)C(OC(C)C)(c1ccccc1)c1ccccc1	1%	?	-7%	2%	-20	-56*
CCOP(=O)(OCC)/C(=N/OC(=O)c1ccccc1C)C(N)=O	-8%	-66%	8%	?	-1	-103*
SMILES	Vif-APOBEC3G blk	SW480 rereplic	Vif-APOBEC3F blk	MCF10A rerep	Giardia killer	IL1B secr inh
O=C(COc1ccc(Cl)cc1)N1CCN(C/C=C/c2ccccc2)CC1	2%	0%	4%	?	16	-75*
Cc1onc(-c2ccccc2)c1C(=O)N[C@@H]1C(=O)N2C1SC(C)(C)[C@@H]2C(=O)O (some centres not stated)	-1%	?	-2%	-1%	-4	9
COC(=O)C1=C(c2ccc3ccccc3c2)C[C@@H]2CC[C@H]1N2C	0%	-5%	-1%	11%	-5	-20
NC(=O)CN1CC(O)CC1=O (configuration not stated)	.	-2%	.	1%	.	.
Clc1ccc(C(Cn2ccnc2)OCc2csc3c(Cl)cccc23)c(Cl)c1 (configuration not stated)	-13%	-1%	4%	62%	2	-78*
COCCCn1c(N)c(C(=O)OC(C)COC)c2nc3ccccc3nc21 (configuration not stated)	0%	3%	-7%	5%	2	-20
CN(C)c1ccc(N=Nc2ccccc2)cc1	-6%	.	.	.	.	.
c1ccc(CNCCc2c[nH]c3ccccc23)cc1	0%	0%	-8%	15%	-3	-10
O=[N+]([O-])OC1CO[C@H]2C(O[N+](=O)[O-])COC12 (some centres not stated)	.	-1%	.	-2%	.	.
O=C(CF)N(O)c1ccc(C=Cc2ccccc2)cc1	-2%	10µM*	4%	6.5µM*	-11	-28
O=c1ccc2c(O)c3ccoc3cc2o1	4%	0.18µM*	8%	11%	-13	0
Cc1cccc(-n2c(/C=C/c3c(C)[nH]c4ccccc34)nc3ccccc3c2=O)c1	-10%	.	10µM*	.	.	.
Cc1ccc(NP(=O)(Nc2ccc(C)cc2)Oc2ccccc2)cc1	5%	20%	-22%	-16%	-14	-71*
Cc1ccc(NC(=O)CN2C(=O)CN=C(c3ccccc3)c3ccccc32)cc1Cl	2%	.	0%	.	.	.
COP(=O)(OC)c1nc(-c2cccc3ccccc23)oc1NCCc1ccccc1	-9%	?	0%	21µM*	-14	-95*
